# Measured values taken from paper PMC4336329 (PLoS ONE, 2015).
# Among all 310,000 compounds or so, about 14,000 (4.5%) showed an effect of 50% or more. Effects have a minus sign here. The list comes from a sample in which strong results are over-represented; it also holds similar structures and randomly drawn compounds.
# Target: human ether-à-go-go-related gene (hERG) potassium channel (human, UniProt Q12809)
# Experiment: primary screen, population patch clamp on CHO cells stably expressing hERG; higher = less effect of the substance
# 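Note: peak tail current of the secondary pulse compared with the same well before compound.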
# human ether-à-go-go-related gene (hERG) potassium channel, sequence (Q12809 whole entry, looked up): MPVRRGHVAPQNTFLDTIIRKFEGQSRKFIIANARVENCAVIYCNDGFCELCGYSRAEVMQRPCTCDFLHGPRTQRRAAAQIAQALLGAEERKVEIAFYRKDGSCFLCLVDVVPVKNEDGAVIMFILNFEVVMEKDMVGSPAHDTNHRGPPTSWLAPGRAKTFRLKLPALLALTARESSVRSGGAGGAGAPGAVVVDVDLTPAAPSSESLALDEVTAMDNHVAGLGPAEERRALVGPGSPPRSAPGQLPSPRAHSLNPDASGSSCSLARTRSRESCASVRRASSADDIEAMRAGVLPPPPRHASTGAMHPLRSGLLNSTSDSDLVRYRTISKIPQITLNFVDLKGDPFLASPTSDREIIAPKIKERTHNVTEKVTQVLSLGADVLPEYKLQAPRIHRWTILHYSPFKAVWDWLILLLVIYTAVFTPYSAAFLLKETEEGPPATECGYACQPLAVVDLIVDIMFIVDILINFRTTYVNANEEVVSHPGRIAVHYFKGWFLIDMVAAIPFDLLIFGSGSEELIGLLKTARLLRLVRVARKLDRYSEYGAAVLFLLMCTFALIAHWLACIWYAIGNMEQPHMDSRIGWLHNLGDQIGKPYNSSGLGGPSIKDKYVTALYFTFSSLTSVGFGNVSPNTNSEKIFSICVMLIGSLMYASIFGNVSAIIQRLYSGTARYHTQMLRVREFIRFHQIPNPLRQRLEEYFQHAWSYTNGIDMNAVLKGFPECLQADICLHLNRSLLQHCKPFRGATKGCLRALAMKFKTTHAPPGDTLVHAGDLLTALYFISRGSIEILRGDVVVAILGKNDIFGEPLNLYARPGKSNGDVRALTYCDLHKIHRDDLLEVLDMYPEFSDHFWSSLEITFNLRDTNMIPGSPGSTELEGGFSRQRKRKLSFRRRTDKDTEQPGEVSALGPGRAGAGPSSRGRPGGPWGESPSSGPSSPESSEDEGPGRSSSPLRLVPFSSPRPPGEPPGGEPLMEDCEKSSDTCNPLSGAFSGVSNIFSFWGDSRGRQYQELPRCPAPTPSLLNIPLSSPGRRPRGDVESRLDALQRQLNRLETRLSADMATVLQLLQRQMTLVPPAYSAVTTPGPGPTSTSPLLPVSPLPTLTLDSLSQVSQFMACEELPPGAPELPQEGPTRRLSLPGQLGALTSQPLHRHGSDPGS
row,Structure (SMILES),"hERG current change (%, negative = inhibition) at 10uM [%]"
1,CSc1ccccc1OCc1cc(C(=O)N2CCN(C)C(c3ccccc3)C2)no1 (stereo not shown),-5.98
2,Cc1c(OCC(=O)NCCCn2ccnc2)ccc2c3c(c(=O)oc12)CCCC3,-48.2
3,CCc1cc(=O)oc2cc(C)cc(OCC(=O)NCC3CCC(C(=O)O)CC3)c12 (stereo not shown),4.34
4,COc1ccc(NC(=O)/C=C/c2ccc(OC(F)F)cc2)cn1,-24.7
5,CCCCSc1nnc(CCC)n1N,-2.49
6,CC(C)C[C@H](NC(=O)c1nc[nH]c1C(=O)NCc1ccc(CNC(=O)OC(C)(C)C)cc1)C(=O)OCc1ccccc1,2.91
7,C=CCc1ccc(OCCOCCOc2cccc3cccnc23)c(OC)c1,-29.3
8,CN(C)/C=C(/C(=O)c1ccc(Cl)c(Cl)c1)c1nnnn1-c1ccccc1,9.85
9,CC(=O)c1c(C)[nH]c(C(=O)COC(=O)CNS(=O)(=O)c2ccccc2)c1C,-2.66
10,C/C(CC(=O)NCc1ccco1)=N\NC(=O)COc1ccc(Cl)cc1Cl,-65.6
11,Cc1ccc(-c2cn(S(=O)(=O)c3cccc([N+](=O)[O-])c3)nc2N)cc1,15.3
12,COc1ccccc1N1CCN(CC(O)COc2ccc(C)cc2C)CC1.Cl (stereo not shown),-73.1
13,O=C(NCC(c1ccco1)N1CCOCC1)c1cccc([N+](=O)[O-])c1 (stereo not shown),12.7
14,O=C(CN1CCCCCCC1)N/N=C/c1ccccc1F,-35.6
15,C=CCNC(=O)c1ccc(OC)cc1,-12
16,O=C(CSc1nnc(-c2cccnc2)n1Cc1ccco1)c1ccc(Cl)cc1,-63.6
17,CN=C1c2c(-c3ccccc3)c3cc(OC)ccc3n2CCN1C.Cl,-62.6
18,O=C(CC(c1ccccc1)c1cc(Br)ccc1O)NCCCN1CCOCC1 (stereo not shown),-31.3
19,CCOc1ccc(NC(=O)C2CC(=O)OC2c2ccccc2)cc1 (stereo not shown),6.5
20,O=C(c1ccccc1Cl)N1CCC(c2nc3c(nnn3Cc3ccco3)c(=O)[nH]2)CC1,-22.1
21,CCOc1ccccc1-n1nnnc1SCC(=O)NCc1ccco1,5.25
22,CSCCC(NC(=O)c1ccccc1Cl)C(=O)NNC(=O)c1csc(N2CCOCC2)n1 (stereo not shown),-29.9
